Compounds without any hit were thinned out: in the full panel of roughly 79,000, 15% have a hit. Values without a mark were called inactive. Cut-off read from the data, not from the text of the source: active = growth inhibition above about 70%; inactive = the rest.
Assay: NCI Yeast Anticancer Drug Screen. Data for the mlh1 rad18 strain (AID 175)
Conditions: S. cerevisiae mlh1 rad18 strain growth inhibition; at 50.0 µM; active compounds read high
How it was run: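 Vehicle-treated cultures served as the reference for growth inhibition in a yeast strain carrying DNA damage repair alterations exposed to each compound.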

Compound | growth inhibition [%]
CC(=O)Nc1ccc2ccccc2c1SC1CC(=O)N(c2ccccc2)C1=O (stereo not drawn) | -20.6
Clc1ccc(CSc2cnnc(Cl)c2SCc2ccc(Cl)cc2)cc1 | 3.05
CN(C(=O)Sc1ccc([N+](=O)[O-])cc1)c1ccc([N+](=O)[O-])cc1 | 21.3
Nc1nc2c(ccc3ccccc32)[nH]1 | 21.6
O=[N+]([O-])C(C(Cl)=C(Cl)Cl)=C(n1nnc2ccccc21)n1nnc2ccccc21 | 21.1
CC(=O)S | 5.7
O=C(O)C(c1cccs1)C1(O)CCCCC1 (stereo not drawn) | -5.3
CCOC(=O)c1[nH]c(COC(C)=O)c2c1CCCCCCCCCC2 | -12.3
O=C(CC(=O)c1ccccc1)Cc1ccccc1.O=C(CC(=O)c1ccccc1)Cc1ccccc1.[Cu] | 41.2
CCOC(=O)c1ccccc1[N+](=O)[O-] | 18.2
O=C(NN(C(=O)c1ccc([N+](=O)[O-])cc1)c1ccccc1)c1ccc([N+](=O)[O-])cc1 | 13.2
CC(=O)N1CCC(=O)/C(=C/c2ccccc2)C1 | 44
CC(=O)c1ccc(OC(=O)Nc2ccc(Cl)cc2)cc1 | 12.9
CC(=O)Nc1cc(Cl)ccc1SC1OC(COC(C)=O)C(OC(C)=O)C(OC(C)=O)C1OC(C)=O (stereo not drawn) | -2.8
CNC(=S)Nc1cccc(C)c1 | 4.05
Cc1ccc(-n2nc(C)cc2C)nn1 | -13.8
CCC(C(C)O)[N+](=O)[O-] (stereo not drawn) | 7.75
CC(=O)Nc1ccc(/C=C2\C(=O)Nc3ccccc32)cc1 | -5.9
CN1CCN(C)c2nc3ccccc3nc21 | -7.05
CC(C)CCCC(C)C1CCC2(C)C3CCC4C(C)(C)C(OCC(C)(C)C)CCC4(C)C3CCC12C (stereo not drawn) | -5.4
Cc1cccc(/C=C(\C#N)C(=O)c2ccccc2)c1 | 21.2
CC1CC(C)OC(C)(c2ccccc2)O1 (stereo not drawn) | 8.6
CC(Br)CCc1ccccc1Br (stereo not drawn) | 10.7
